Laboratory results as given in PubChem BioAssay.
Where “and” joins values, the source holds several entries; their conditions need not be identical. Identical values can stand only once. Inconclusive results are not listed. Calls of active or inactive are those of the source.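 The calls were made as follows, unless noted: active = mean z-score across replicates of 1.96 or higher in either the MELAS or the Rieske mutant cell line; inactive = the rest.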

What was measured:
[1] = P. berghei load reduction in hepatocytes – cell-based, HepG2, luciferase luminescence, HepG2 viability, primary screen (AID 624349; in the data active = parasite load remaining mostly below about 12%, no sharp cut-off; inactive = mostly above about 10%;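 also: 100% = mean of DMSO negative control wells on the same plate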); settings: P. berghei liver stage in HepG2, luciferase luminescence, concentration not given here; parasite load remaining: stronger effect = lower value; viability: measured here: HepG2 viability without parasites
[2] = Wnt pathway potentiators raising nuclear beta-catenin – imaging, WNT3A-conditioned medium, mouse C2C12, NPC library, primary screen (AID 1117326; in the data active = nuclear beta-catenin stimulation mostly above about 4.2%, no sharp cut-off; inactive = mostly below about 10%; also: reference of the scale not given here); settings: stronger effect = higher value
[3] = stimulators of insulin release from INS-1E, primary screen, cell-based, 5 mM glucose, NPC library (AID 1117329;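 active = compound raises insulin release from rat beta cells at 5 mM glucose, no numeric limit stated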; also: reference of the scale not given here); settings: rat INS-1E insulin secretion, at 10 µM, stronger effect = higher value
[4] = growth inhibition of GSK3B-pretreated HCT116 cells – cell-based, CellTiter-Glo, 0.2 to 20 µM (AID 1117336;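 active = compounds lowering colon cancer cell viability after pretreatment blocking the GSK3B kinase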); settings: HCT116 viability after GSK3B inhibitor, at 20 µM, stronger effect = higher value
[5] = inhibition of endothelial tube formation, primary screen, imaging, VEGF stimulated, CD31 staining, tube area, NPC library (AID 1117340;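 active = compound that reduces growth-factor-driven endothelial tube area in a mixed cell culture, no cutoff stated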); settings: VEGF-stimulated ADSC/ECFC co-culture, at 10 µM, stronger effect = higher value
[6] = GLP1 release stimulators, primary, NCI-H716, NPC library (AID 1117341;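 active = compound raises GLP1 secretion from the human gut endocrine cells, with no numeric limit stated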; also: reference of the scale not given here); settings: NCI-H716 cells, at 10 µM, stronger effect = higher value
[7] = HCT116 colon cancer cell growth inhibition, primary screen, CellTiter-Glo luminescence, NPC library (AID 1117342;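 active = compounds that lower survival of HCT116 colon cancer cells in the luminescence readout, no numeric limit stated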); settings: at 20 µM (top of the series)
[8] = reduced SW480 viability measured with CellTiter-Glo, NPC library, primary (AID 1117343;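 active = compounds that lower viability of the colon cancer cells in the luminescence readout, with no numeric limit stated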); settings: CellTiter-Glo luminescence; at 20 µM (top of the series) unless noted
[9] = NPC library primary testing for decreased DLD-1 cell viability via CellTiter-Glo (AID 1117346;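 active = compounds that lower survival of DLD-1 colon cancer cells in the luminescence readout, no cutoff given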); settings: DLD-1 viability, CellTiter-Glo luminescence; at 20 µM (top of the series)
[10] = viability loss in pontine glioma line – cell-based, SU-DIPG-XXV, MIPE5.0, CellTiter-Glo, qHTS, dose response (AID 1347065; cut-off not given, nearly all actives have AC50 up to about 26 µM;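 also: cells exposed to compound for 48 hours before ATP readout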); settings: CellTiter-Glo ATP luminescence
[11] = JHH-DIPG-1 glioma cell viability, MIPE5.0 library, CellTiter-Glo luminescence, qHTS (AID 1347067; cut-off not given, nearly all actives have AC50 up to about 26 µM;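 also: cells exposed to compound for 48 hours before readout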); settings: JHH-DIPG-1 glioma viability, CellTiter-Glo ATP luminescence
[12] = growth inhibition of DIPG cells – cell-based, MIPE5.0 library, qHTS (AID 1347068; cut-off not given, nearly all actives have IC50 up to about 30 µM); settings: SU-DIPG-XXV viability
[13] = viability loss with induced miR-34 in A549 – imaging, A549 dox-inducible miR-34, nuclei and caspase counts, primary screen (AID 1347080;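 active = compounds whose cell count with miR-34 switched on is under 0.7 times the count with it off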); settings: A549 miR-34 inducible, Hoechst nuclei count, 48 h
[14] = MELAS cybrid and Rieske KO viability enhancers – cell-based, MELAS cybrids, Rieske KO mouse fibroblasts, CellTiter-Glo, primary screen (AID 1508586); settings: low glucose;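 also: z relative to plate mean and SD of compound and empty wells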
[15] = viability loss in pontine glioma line – cell-based, JHH-DIPG-1, MIPE4.0, CellTiter-Glo, qHTS, dose response (AID 1347062; cut-off not given, nearly all actives have AC50 up to about 27 µM); settings: JHH-DIPG-1 viability, CellTiter-Glo ATP luminescence
[16] = growth inhibition of DIPG cells – cell-based, MIPE4.0 library, CellTiter-Glo luminescence, qHTS (AID 1347066; cut-off not given, nearly all actives have AC50 up to about 30 µM;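 also: cells exposed to compound for 48 hours before readout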); settings: SU-DIPG-VI viability, CellTiter-Glo ATP luminescence
[17] = viability loss in pontine glioma line – cell-based, SU-DIPG-XIII, MIPE4.0, CellTiter-Glo, qHTS, dose response (AID 1347061; cut-off not given, nearly all actives have AC50 up to about 37 µM;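 also: cells exposed to compound for 48 hours before readout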); settings: CellTiter-Glo ATP luminescence
[18] = viability loss in pontine glioma line – cell-based, SU-DIPG-IV, MIPE4.0, CellTiter-Glo, qHTS, dose response (AID 1347063; cut-off not given, nearly all actives have AC50 up to about 30 µM;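 also: compound exposure lasted 48 hours before the viability readout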); settings: CellTiter-Glo ATP luminescence
[19] = galactose survival enhancers in mitochondrial complex I cybrids – cell-based, galactose medium, ATP luminescence, primary screen (AID 1645843;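 active = z-score of at least 1.8 in each of two replicates, scored against plate mean and spread of sample wells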;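 also: positive z means more ATP and so rescue of galactose-driven cybrid death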); settings: complex I mutant cybrid cells, 72 h, stronger effect = higher value
[20] = stronger effect = lower value, cell number ratio, induced over uninduced
[21] = measured here: relative caspase fold change +Dox/-Dox
[22] = measured here: total cells with miR-34 induction, stronger effect = lower value
[23] = measured here: total cells without miR-34 induction
[24] = MELAS cybrid survival, CellTiter-Glo 48 h, stronger effect = higher value
[25] = Rieske KO mouse fibroblast survival, CellTiter-Glo 72 h

CN1CCCN=C1/C=C/c1cccs1
0%: nuclear beta-catenin stimulation ([2]; stimulation, at 2 µM)
9990: cell count [13, 23]
inactive: parasite load remaining [1] 31.2% and 87.7% | nuclear beta-catenin stimulation ([2]; at 10 µM) 1.3% | insulin secretion stimulation [3] 0.75% | viability decrease [4] 6.6% | tube area decrease [5] -9.9% | GLP1 secretion stimulation [6] 1.8% | inhibition of viability [7] 13.5% | viability decrease (inhibition) [8] 4.9% | viability decrease (inhibition) [9] -4.2% | outcome [10] | outcome [11] | outcome [12] | fold change [13, 20] 0.92 | z-score [14, 24] 0.267
47.1% and 90.3%: viability [1]
1.06: fold change [13, 21]
9190: cell count [13, 22]
-0.214: z-score [14, 25]

COCCCN1CCC(NC(=O)c2cc(Cl)c(N)c3c2OCC3)CC1
-0.104 and -0.205: z-score [14, 25]
0.687 and 0.593: fold change [13, 21]
inactive: nuclear beta-catenin stimulation ([2]; at 10 µM) 0.7% | insulin secretion stimulation [3] 1% | viability decrease [4] -4.2% | tube area decrease [5] -8% | GLP1 secretion stimulation [6] 1.9% | inhibition of viability [7] 3.4% | viability decrease (inhibition) [8] -13.9% | viability decrease (inhibition) [9] -4.2% | outcome [15] | outcome [11] | outcome [12] | fold change [13, 20] 0.972 and 1.31 | z-score [14, 24] -0.321 and -0.32
8300 and 5970: cell count [13, 23]
-2%: nuclear beta-catenin stimulation ([2]; stimulation, at 2 µM)
8080 and 7810: cell count [13, 22]
active: AC50 [16] 23.5 µM

CC(C)OC(=O)OCOP(=O)(CO[C@H](C)Cn1cnc2c(N)ncnc21)OCOC(=O)OC(C)C
3%: nuclear beta-catenin stimulation ([2]; stimulation, at 2 µM)
inactive: nuclear beta-catenin stimulation ([2]; at 10 µM) 6.3% | insulin secretion stimulation [3] 13.8% | viability decrease [4] 2.2% | GLP1 secretion stimulation [6] -1.8% | inhibition of viability [7] 32.1% | viability decrease (inhibition) [8] 22.7% | viability decrease (inhibition) [9] 47.8% | outcome [17] | outcome [15] | outcome [18] | outcome [16]
active: tube area decrease [5] 65.2%

Cc1ccc(C(=O)c2cc(O)c(O)c([N+](=O)[O-])c2)cc1
0.594 and 0.464: fold change [13, 21]
1.2%: nuclear beta-catenin stimulation ([2]; stimulation, at 2 µM)
8990 and 11100: cell count [13, 23]
inactive: parasite load remaining [1] 26.1% | nuclear beta-catenin stimulation ([2]; at 10 µM) 5.2% | insulin secretion stimulation [3] -0.8% | tube area decrease [5] 39.4% | GLP1 secretion stimulation [6] -3.6% | outcome [17] | outcome [15] | outcome [10] | outcome [11] | outcome [12] | fold change [13, 20] 0.985 and 0.843 | z-score [14, 24] -0.224 and 0.125 and 0.577 | z-score [19] -0.715
-0.152 and -0.0292 and 1.07: z-score [14, 25]
8860 and 9320: cell count [13, 22]
active: viability decrease [4] 43.7% | inhibition of viability [7] 55.5% | viability decrease (inhibition) [8] 84.4% | viability decrease (inhibition) [9] 67.5%
97%: viability [1]
